Laboratory results: PubChem BioAssay AID485313 (National Center for Advancing Translational Sciences (NCATS), 2010)
Among all 320,000 compounds or so, about 7,600 (2.4%) were called active. Not shown: some 3% with an inconclusive outcome. Only a selection was taken, and actives are over-represented in it overall. Unmarked numbers belong to inactive results. The call rests on the fitted dose curve; in most records, active means well fitted activation curve with a large enough effect; inconclusive means small, poorly fitted or top-dose-only effect; inactive means no such curve, though single readings can be large or run the other way.

assay: qHTS Assay for NPC1 Promoter Activators; details: Huh7 NPC1 promoter luciferase reporter, 24 h; series mostly up to 9.22 µM; activation: at the top concentration; further: nearly all actives have a fitted effect of over 60% in size;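 on activation: reporter is driven by a mutant NPC1 promoter; % of control where 0% means no effect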
Method in brief: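 Readout is luciferase luminescence, reflecting NPC1 promoter activation in stably transfected Huh7 cells after 24 h compound exposure at 37 °C in reduced-serum medium with 10% FBS.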
Potency means the concentration at half of the fitted maximal effect.

| Structure (SMILES) | activation | Potency |
| --- | --- | --- |
| CC(C)CCNC(=O)c1ccc2c(Cl)c3c(nc2c1)CCC3 | – | 2 µM (active) |
| O=C(COC(=O)c1ccccc1Br)Nc1nnc(-c2ccccc2)o1 | -2.45% | – |
| CC(=O)c1cc(C#N)c(N2CC(C)OC(C)C2)nc1C (configuration not stated) | 0.589% | – |
| Cc1ccc(CNC(=O)c2cccc3c2C(=O)c2ccc(N4CCC(C)CC4)cc2S3(=O)=O)cc1 | 13.2% | – |
| COc1ccc(C2/C(=C(/O)c3ccccc3)C(=O)C(=O)N2C)c(OC)c1 (configuration not stated) | -0.891% | – |
| C[C@@H](NC(=O)c1nc[nH]c1C(=O)N1CCN(C(=O)OC(C)(C)C)CC1)c1ccccc1 | -3.87% | – |
| Nn1c(SCC(=O)Nc2nccs2)nnc1-c1ccco1 | -4.18% | – |
| COc1ccccc1OCCNC(=O)C(CCSC)NC(=O)COc1ccccc1 (configuration not stated) | -3.08% | – |
| O=C(NCC1CCC(C(=O)O)CC1)OCc1ccccc1 (configuration not stated) | 2.31% | – |
| Cc1ccc(/C=N/NC(=O)c2cc3ccccc3cc2O)o1 | 19.5% | – |
| CC(=O)c1cccc(S(=O)(=O)N2CCC(n3nnc4cc(F)ccc43)CC2)c1 | -0.438% | – |
| NC(=O)CSc1nnc(NC(=O)c2ccc(Br)o2)s1 | 18.3% | – |
| O=C(O)c1ccccc1N=N/C(=N/Nc1cc(S(=O)(=O)O)ccc1O)c1ccccc1 | 10.8% | – |
| CCC(C)N(C)C1CCN(C(=S)Nc2ccc(OC)cc2)CC1 (configuration not stated) | 3.73% | – |
| CC(C)(C)OC(=O)Nc1ccc([C@@H](NC(=O)OC(C)(C)C)C(=O)OC(C)(C)C)cc1 | -4.8% | – |
| COc1ccc(CN2C(=O)C(C)S/C2=N/N=C/c2ccco2)cc1 (configuration not stated) | – | 3.16 µM (active) |
| O=C(Nc1ccccc1F)c1ccc(S(=O)(=O)N2CCCCCC2)cc1 | 13% | – |
| CC(=O)Nc1ccc(NC(=O)CSc2nnc(C3CC3)n2-c2ccccc2)cc1 | -5.77% | – |
| Cc1cccc(-c2nc3ccc(C(=O)NCCN4CCN(C)CC4)cc3nc2-c2cccc(C)c2)c1 | 0.0884% | – |
| C/C(=N\Nc1nc(Nc2ccccc2)nc(N2CCOCC2)n1)c1cccs1 | -1.07% | – |
| CCSc1nnc(NC(=O)c2ccc(C)cc2)s1 | – | 1.12 µM (active) |
| CC(=O)c1ccc(N2CCN(CC(O)c3ccccc3)CC2)cc1 (configuration not stated) | -7.6% | – |

| Structure (SMILES) | activation | Potency |
| --- | --- | --- |
| COc1ccc(-c2nnc(SCC(=O)c3cccs3)o2)c(OC)c1 | – | 2.24 µM (active) |
| Cn1c(CCN2CCCC2)nc2cc(NS(=O)(=O)c3ccccc3)ccc21 | -7.01% | – |
| O=C(Nc1ccccc1N1CCOCC1)c1ccncc1 | 1.48% | – |
| CC(=O)Cn1cnc2c(cnn2-c2ccccc2)c1=O | 20.1% | – |
| Cc1ccn(-c2cccc(-n3ccc(C)n3)n2)n1 | – | 3.16 µM (active) |
| CCC(=O)Nc1ccc2c(c1)nc(CCN1CCN(c3ccccn3)CC1)n2C | -10.8% | – |
| O=C(Nc1ccccc1)c1ccc(NC(=O)c2cccs2)cc1 | -1.5% | – |
| O=c1c2ccccc2c(-c2ccc(F)cc2)nn1-c1ccc(C(F)(F)F)cc1 | -4.99% | – |
| Cc1cnc(C(=O)OCC(=O)N2CCc3ccccc32)cn1 | 9.65% | – |
| COc1ccc(/C=N/OCC(=O)N(Cc2ccccc2)c2ccccc2C(=O)O)cc1 | -3.19% | – |
| CCN(CC)S(=O)(=O)c1ccc(OC)c(NC(=O)CCc2c(C)noc2C)c1 | 0.937% | – |
| CCc1noc(C)c1C(=O)N1CCN(S(=O)(=O)c2cccc(C(F)(F)F)c2)CC1 | -1.26% | – |
| Cc1ccc(NC(=O)CCCNC(=O)c2ccc(Cl)cc2)cc1S(=O)(=O)N1CCCCC1 | -1.66% | – |
| CCn1c(NC(=O)c2nn(C)cc2Br)nc2ccccc21 | 0.149% | – |
| Cn1c(S(=O)(=O)O)nc2ccccc21 | -5.2% | – |
| CC12CCC(C(=O)N3CCN(c4ncccn4)CC3)(c3nc4ccccc4nc31)C2(C)C (configuration not stated) | -0.0128% | – |
| COc1ccc(NS(=O)(=O)c2cc(NC(=O)COc3ccccc3F)ccc2OC)cc1 | -1.42% | – |
| CCc1ccccc1NC(=O)CSc1nnc(-c2ccncc2)o1 | -0.244% | – |
| Cc1cccc(-n2ncc3c(N4CCc5ccccc54)ncnc32)c1 | – | 1.58 µM (active) |
| CC(OC(=O)c1ccccc1NCCO)C(=O)Nc1ccnn1C(C)C (configuration not stated) | 1.15% | – |
| CCOc1ccc(S(=O)(=O)N2CCC(C(=O)NCC(=O)Nc3cccc(Cl)c3C)CC2)cc1 | -2% | – |
| CSc1ccccc1OCc1cc(C(=O)N(C)CCc2c(C)n[nH]c2C)no1 | -11.9% | – |

| Structure (SMILES) | activation | Potency |
| --- | --- | --- |
| COc1ccccc1CC(=O)Nc1ccc([N+](=O)[O-])cc1OC | 1.97% | – |
| C=CCC(NC(=O)Cc1ccccc1)C(=O)NCCC (configuration not stated) | 0.87% | – |
| Cc1c(N=Nc2ccc(N(C)C)cc2)c(=O)n(-c2ccccc2)n1C | – | 3.55 µM (active) |
| O=C(COc1ccc2oc3c(c2c1)CCCC3)Nc1ccccn1 | – | 0.631 µM (active) |
| CC(=O)c1cc(C#N)c(SCC(=O)C(C)(C)C)nc1C | – | 3.16 µM (active) |
| Cc1ccc(S(=O)(=O)N(C)C)cc1NC(=O)CN1c2cccc3cccc(c23)S1(=O)=O | -0.458% | – |
| C=C(C)CNc1cc(S(=O)(=O)N2CCOCC2)ccc1Oc1ccccc1 | 1.3% | – |
| COc1cc(C(=O)OCc2ccc([N+](=O)[O-])cc2)cc(OC)c1OC | -0.326% | – |
| O=C(CSc1nnc(-c2ccco2)n1CC1CCCO1)c1ccccc1 (configuration not stated) | 12% | – |
| COc1ccc(C)cc1NC(=O)CN1c2cccc3cccc(c23)S1(=O)=O | -1.54% | – |
| O=C(Cn1c(-c2ccc(Cl)cc2)noc1=O)N1CCN(c2ccccc2F)CC1 | -2.91% | – |
| Cc1cccc(S(=O)(=O)CC(=O)Nc2nc(-c3ccccc3)cs2)c1 | -0.92% | – |
| CSc1ncccc1C(=O)NC1CCCCCC1 | -4.31% | – |
| CC1CCc2sc(C(=O)NCC(c3ccco3)N3CCCCC3)cc2C1 (configuration not stated) | -1.49% | – |
| COc1ccc(NC(=O)Nc2cccc3cccnc23)cc1 | 16.2% | – |
| Cc1ccc(Cl)cc1NC(=O)c1ccccn1 | -2.16% | – |
| Cc1cccc(-c2oc3ccc(-c4ccc5c(c4)OCO5)cc3c2C#Cc2cncn2C)c1 | 16.6% | – |
| O=C(O)c1ccc(N/N=C/c2cn(-c3ccccc3)nc2-c2cccs2)cc1 | – | 1.26 µM (active) |
| Cc1cccc(Nc2nnc(SCC(=O)c3c(N)n(C4CC4)c(=O)[nH]c3=O)s2)c1C | -5.99% | – |
| COc1ccc(S(=O)(=O)N2CCC(C(=O)N3CCCC3)CC2)cc1C | -2.33% | – |
| CC(C)CN(C(=O)CSc1ncnc2sccc12)C1CCS(=O)(=O)C1 (configuration not stated) | -2.91% | – |
| COc1ccc(-c2csc(Nc3ccccn3)n2)cc1 | – | 0.631 µM (active) |

| Structure (SMILES) | activation | Potency |
| --- | --- | --- |
| Cc1cc2nc(C)n(CCCNC(=O)Nc3ccccc3)c2cc1C | -3.61% | – |
| COc1ccc(NC(=O)CN(C)C(=O)c2cc(C3CC3)nn2-c2ccccc2)cc1 | -2.75% | – |
| CCOC(=O)c1c(NC(=O)/C=C/c2ccco2)sc(C)c1C | -4.42% | – |
| O=C(O[C@H]1[C@H](Cc2ccccc2)NS(=O)(=O)[C@H]2C[C@@H]3C=C[C@]12O3)c1ccc([N+](=O)[O-])cc1 | -3.6% | – |
| O=C1COc2ccc(C(=O)CSc3ccc(Br)cc3)cc2N1 | 3.97% | – |
| CCOC(=O)N1CCN(Cc2nc(N)nc(Nc3ccc(C)cc3)n2)CC1 | -3.41% | – |
| CCCCC/C=C/C1=CC(=O)C[C@H](c2ccc(Cl)cc2)C1 | -8.4% | – |
| CCOC(=O)[C@@H]1[C@H]2COc3ccc(Br)cc3[C@H]2N2C(=O)N(c3ccc(Cl)cc3)C(=O)[C@@]12C | -2.71% | – |
| COc1ccc(C(=O)OC(C)C(=O)NC2CCCC2)cc1S(=O)(=O)N1CCOCC1 (configuration not stated) | -1.48% | – |
| O=C(CSc1nnc2n1CCCN2)c1ccccc1 | 24.4% | – |
| CN(Cc1nc2ccccc2s1)C(=O)c1ccc(F)cc1 | 6.01% | – |
| CSc1nc2ccc(NC(=O)c3c(F)cccc3F)cc2s1 | – | 2.51 µM (active) |
| CC(=O)c1ccc(N2CCN(C(=O)CCc3ccccc3)CC2)cc1 | -1.38% | – |
| O=C(N/N=C/c1cccc(Br)c1)c1ccc(N2CCCC2=O)cc1 | -8.21% | – |
| CCN(CC)C(CNC(=O)CSc1nnnn1-c1cccc(F)c1)c1ccco1 (configuration not stated) | -0.632% | – |
| O=C(CSc1nnc(COc2ccc(Cl)cc2)n1Cc1ccco1)N1CCNC1=O | -9.88% | – |
| COc1ccc(OC)c(/C=N/NC(=O)c2ccc[n+](CC(=O)c3ccccc3)c2)c1 | 2.89% | – |
| CN(C)C(=O)c1ccc(NC(=O)COC(=O)c2cc3c(s2)CCCCC3)cc1 | -5.23% | – |
| O=C(NNC(=O)c1cc(S(=O)(=O)N2CCCCC2)ccc1Cl)c1ccccc1O | 5.13% | – |
| O=C(Nc1cccnc1)c1noc2c1CCCCC2 | – | 2.51 µM (active) |
| O=C(Nc1ccccc1)N1CCC(C(=O)N2CCN(Cc3ccccc3)CC2)CC1 | 3.24% | – |
| O=C(Nc1ccc2c(c1)OCO2)C1CC1(Cl)Cl (configuration not stated) | 21.2% | – |

| Structure (SMILES) | activation | Potency |
| --- | --- | --- |
| COc1ccc(CC(=O)c2ccc(O)cc2O)cc1OC | 10.8% | – |
| C(=N\Nc1ccc2ccccc2n1)/c1ccc2c(c1)OCO2 | – | 0.316 µM (active) |
| COCCN(C(=O)CC1CCCCC1)c1c(N)n(CC(C)C)c(=O)[nH]c1=O | 2.93% | – |
| Cc1cc([N+](=O)[O-])ccc1NC(=O)C1CCCO1 (configuration not stated) | 0.298% | – |
| Cc1cc(F)ccc1S(=O)(=O)Nc1ccc(C(=O)N(C)Cc2ccco2)cc1 | -7.8% | – |
| CCCCn1c(N)c(N(CCC(C)C)C(=O)COC(=O)c2ccc(CC)cc2)c(=O)[nH]c1=O | -6.12% | – |
| C=CCn1c(C)cc(C(=O)CN2C(=O)c3ccccc3C2=O)c1C | – | 0.316 µM (active) |
| Cc1cccc(OCCC(=O)OCc2csc(CC(=O)Nc3ccccc3C)n2)c1 | -2.87% | – |
| COc1cc(SC)ccc1C(=O)N(Cc1ccccc1)c1ccccc1 | -0.508% | – |
| COc1ccc(OCCCC(=O)Nc2cccc(S(=O)(=O)N3CCCCCC3)c2)cc1 | 4.23% | – |
| NC(=O)Cc1ccc2c(c1)[nH]c1ccccc12 | 0.862% | – |
| O=C(/C=C/c1cnc2ccccc2n1)NC1CCCCCC1 | – | 3.55 µM (active) |
| O=C(CCc1nc(-c2ccccc2)no1)Nc1cccc(C(=O)NC2CC2)c1 | -0.65% | – |
| COc1ccc(C(=O)NCc2nnc(SCCOc3ccccc3)n2C)cc1 | -5.31% | – |
| COc1ccc(Cn2c(=S)[nH]c3cc(C(=O)N4CCCCC4)ccc3c2=O)cc1 | 13.8% | – |
| CCOC(=O)CSc1nnc(-c2ccc([N+](=O)[O-])cc2)o1 | -4.24% | – |
| O=C(Nc1cccc(F)c1)NC1CCCCCCC1 | – | 2.51 µM (active) |
| COc1ccc(CNC(=O)c2ccc3oc(C(C)C)nc3c2)cc1 | – | 3.55 µM (active) |
| COc1ccc(NC(=O)CC2COc3ccccc3O2)c(OC)c1 (configuration not stated) | -2.7% | – |
